Rows were chosen to be rich in hits. Some 3.4% of all compounds tested hit in one or more screens of this group.
ADAM10 inh – ADAM10 inhibition, QFRET primary screen. AID 720582. 370,000 compounds, 0.62% hits. inhibition, % at 7 µM. recombinant ADAM10, EDANS/DABCYL FRET peptide cleavage, 3 h;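 active means inhibition above a per-campaign cutoff equal to the mean of compounds falling between control-based bounds plus 3 SD, cut at about 20% in these data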;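 further: 0% = DMSO wells while the 100% control is not disclosed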
CendR NRP1 mod – modulators of CendR peptide binding to human neuropilin-1; O14786; FAM-RPARPAR peptide binding to NRP-1, fluorescence polarization; inhibition, % at 25 µM; 360,000 compounds, 0.85% hits;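 active means inhibition or corrected inhibition above about 18%, plus a signal ratio from 0.5 to 1.5, limit read from the data, passing the limit was not always enough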
proKLK7 act – activators of human kallikrein-7 zymogen | P49862 | purified proKLK7, EDANS-DABCYL substrate fluorescence; 100% is mature enzyme control, 0% vehicle | activation, % at 7 µM | 370,000 compounds, 0.9% hits;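 active means activation above the mean of all tested compounds plus 3 SD, computed per campaign excluding outliers beyond control limits, cut at about 13% in these data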
sPLA2-III inh – Inhibits HGIII-sPLA2 liposome hydrolysis, primary screen; 370,000 compounds, 0.56% hits; inhibition, % at 12.2 µM; QFRET BODIPY PC-A2 liposome hydrolysis, fluorescence; Q9NZ20;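 active means inhibition above mean plus 3 SD of compounds lying within the high and low control bounds, cut at about 19% in these data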;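 further: 0% = median of test compound wells and 100% = no enzyme DMSO wells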
ADAM17 inh – inhibitors of human ADAM17; P78536; 370,000 compounds, 0.83% hits; AID 720648; recombinant ADAM17, EDANS/DABCYL FRET peptide cleavage; inhibition, % at 6.95 µM;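 active means inhibition above the mean of compounds lying between control limits plus 3 SD, set per campaign, cut at about 8.5% in these data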;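 further: 0% = DMSO-only wells as the low control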
Target sequence (P78536 215-824 limits assumed): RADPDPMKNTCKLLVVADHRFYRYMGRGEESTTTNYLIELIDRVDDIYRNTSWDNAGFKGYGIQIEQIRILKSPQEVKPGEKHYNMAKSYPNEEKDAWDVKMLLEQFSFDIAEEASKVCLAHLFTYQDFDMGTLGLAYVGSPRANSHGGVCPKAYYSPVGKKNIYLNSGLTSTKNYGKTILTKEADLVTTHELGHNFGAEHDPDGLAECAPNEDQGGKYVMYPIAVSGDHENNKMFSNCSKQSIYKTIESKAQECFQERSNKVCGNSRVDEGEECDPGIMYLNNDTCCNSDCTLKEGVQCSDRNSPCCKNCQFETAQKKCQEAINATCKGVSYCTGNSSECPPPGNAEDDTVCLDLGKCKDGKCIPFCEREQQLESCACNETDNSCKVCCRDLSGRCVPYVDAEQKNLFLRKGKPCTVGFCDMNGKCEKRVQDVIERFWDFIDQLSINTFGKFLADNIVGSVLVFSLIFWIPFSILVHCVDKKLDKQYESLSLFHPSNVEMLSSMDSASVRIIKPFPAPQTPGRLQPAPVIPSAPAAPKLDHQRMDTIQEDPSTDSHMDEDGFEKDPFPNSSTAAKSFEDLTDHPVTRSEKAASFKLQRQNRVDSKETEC
ADAM10 confirm – confirmation of inhibitors of human ADAM10; shares compounds with ADAM10 inh; ADAM10 QFRET peptide cleavage, EDANS fluorescence; inhibition, % at 6.95 µM; 2,100 compounds, 1% hits; AID 743208;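 active means inhibition above about 20% chosen separately for each screening run, limit read from the data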;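 further: 0% = DMSO wells and 100% = marimastat wells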
ADAM17 ctr – ADAM17 inhibition, counter-screen for ADAM10 exosite hits | shares compounds with ADAM10 inh | 2,100 compounds, 0.5% hits | AID 743214 | ADAM17 QFRET peptide cleavage, EDANS fluorescence | inhibition, % at 6.95 µM;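 active means mean triplicate inhibition above the solvent-only control wells' mean plus 3 SD, cut at about 12% in these data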;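 further: 0% = DMSO wells and 100% = marimastat wells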
ADAM10 counter – ADAM10 inhibition, counter-screen for ADAM17 exosite hits; shares compounds with ADAM17 inh; recombinant ADAM10, EDANS/DABCYL FRET peptide cleavage, 3 h; inhibition, % at 6.95 µM; 2,900 compounds, 47% hits;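 active means mean inhibition over the triplicate runs exceeds the activity threshold set in the earlier primary screen, cut at about 20% in these data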;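 further: 0% = DMSO wells and 100% = marimastat wells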
ADAM17 confirm – human ADAM17 inhibition, confirmation; 2,900 compounds, 65% hits; inhibition, % at 6.95 µM; shares compounds with ADAM17 inh; recombinant ADAM17, EDANS/DABCYL QFRET peptide cleavage;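 active means mean inhibition across replicates above the hit cutoff set in the primary screen, cut at about 8.5% in these data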;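 further: 0% = DMSO wells and 100% = marimastat wells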
hGIII sPLA2 conf – human GIII-sPLA2 inhibition, confirmation; shares compounds with sPLA2-III inh; recombinant hGIII-sPLA2, BODIPY PC-A2 QFRET fluorescence; inhibition, % at 12.2 µM; 2,000 compounds, 34% hits;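 active means mean inhibition across triplicates above the hit cutoff set in the earlier primary screen, cut at about 19% in these data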;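 further: 0% = enzyme with DMSO and 100% = DMSO wells lacking enzyme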
BODIPY interf – 535nm fluorescence interference, HGIII-sPLA2 counter-screen; shares compounds with sPLA2-III inh; inhibition, % at 12.2 µM; AID 743282; BODIPY FL product fluorescence interference, QFRET; 2,000 compounds, 8.5% hits;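 active means average inhibition above the solvent-only control mean plus 3 SD, cut at about 6% in these data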;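 further: 0% = DMSO with substrate plus product and 100% = DMSO with substrate alone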
535nm interf DR – counter-screen for HGIII-sPLA2 inhibitors: 535nm fluorescence interference, dose response | IC50, µM | 240 tested, under 10 active | BODIPY FL product fluorescence interference, cell-free | shares compounds with sPLA2-III inh;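 active means IC50 at or below 10 µM; inactive means IC50 above 10 µM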
Active calls of the source: *; i = inactive; nt = not tested or not shown.

SMILES | ADAM10 inh | CendR NRP1 mod | proKLK7 act | sPLA2-III inh | ADAM17 inh | ADAM10 confirm | ADAM17 ctr | ADAM10 counter | ADAM17 confirm | hGIII sPLA2 conf | BODIPY interf | others
COc1ccc(CNC(=O)C(C)n2ccc3cc(S(=O)(=O)N4CCCCCC4)ccc32)cc1 (centres undefined) | 28* | 15 | 1 | -24 | 12* | 3 | 2 | 22* | 16* | nt | nt
Cc1cc(C)nc(N/N=C/c2ccccc2Cl)n1 | 6 | -4 | 0 | 1 | -1 | nt | nt | nt | nt | nt | nt
O=[N+]([O-])c1cc([N+](=O)[O-])c2c(=Nc3ccccc3)n(-c3ccccc3)n(O)c2c1 | 25* | 20 | 0 | 35* | 4 | 0 | 1 | nt | nt | 56* | 19*
Cc1scc(C(=O)NNC(=S)NC(C)c2ccccc2)c1C (centres undefined) | 27* | -5 | 0 | 30* | 5 | 0 | 0 | nt | nt | 18 | 5
Cc1onc(-c2c(Cl)cccc2Cl)c1C(=O)NCc1ccccn1 | -11 | -2 | 0 | 4 | -4 | nt | nt | nt | nt | nt | nt
O=C(N/N=C/C=C/c1ccccc1[N+](=O)[O-])c1cc(-c2cccnc2)nc2ccccc12 | 7 | 2 | 0 | 6 | 0 | nt | nt | nt | nt | nt | nt
O=C(C[C@@H]1C/C=C\CC[C@@H](Cc2ccc(F)cc2)C(=O)OC[C@@H]2CCCN2C1=O)NCCO | 5 | 11 | -1 | -3 | -6 | nt | nt | nt | nt | nt | nt
COc1ccc(-n2c(Cc3cccs3)nnc2SCC(=O)Nc2ccc(OCc3ccccc3)cc2)cc1 | 21* | nt | 1 | -20 | 11* | 12 | 4 | 25* | 16* | nt | nt
CC(Cl)C(=O)N1CCC(C(=O)NC2CCCc3ccccc32)CC1 (centres undefined) | 2 | nt | 0 | -2 | 2 | nt | nt | nt | nt | nt | nt
CCOC(=O)N1CCN(C(=O)C[C@H]2C[C@@]3(C(=O)OC)C(=C[C@H](C(C)(C)C)O[C@@H]3C)N(CCC3=CCCCC3)C2=O)CC1 | 11 | nt | 1 | -7 | 10* | nt | nt | 10 | 7 | nt | nt
CCCN1C(=O)c2[nH]nc(-c3cc(Cl)c(C)cc3O)c2C1c1ccc(O)c(OC)c1 (centres undefined) | 21* | 10 | 0 | -25 | 12* | 4 | 0 | 34* | 19* | nt | nt
C=CCC[C@@H](Cc1ccc(F)cc1)C(=O)OC[C@@H](Cc1c[nH]c2ccccc12)NC(=O)[C@H](CC=C)CC(=O)N(CCO)Cc1ccccc1 | 40* | 14 | 0 | -99 | 17* | 13 | 3 | 69* | 26* | nt | nt
CCN1c2ccccc2-c2nc3ccccc3n2C1c1cccnc1 (centres undefined) | i | 0 | 10 | 3 | -225 | nt | nt | nt | nt | nt | nt
COc1ccc(C(=O)NC(=S)NNC(=O)[C@H]2C[C@@H]2c2ccccc2)cc1OC | 32* | -13 | 0 | 21* | 11* | 3 | 3 | -18 | -1 | 40* | -21 | 535nm interf DR=>122
Cn1c(-c2cc(Br)ccc2O)n[nH]c1=S | -16 | -6 | 1 | 4 | -8 | nt | nt | nt | nt | nt | nt
COc1cccc(NC(=S)N(Cc2ccccn2)Cc2ccccc2Cl)c1 | 22* | -1 | 1 | -1 | 9.3* | 2 | 2 | 24* | 13* | nt | nt
COc1cnc(-c2ccccn2)nc1Oc1ccccc1 | -6 | -14 | 0 | 11 | -4 | nt | nt | nt | nt | nt | nt
COc1cccc(N=NC2C(=O)N(C(N)=S)N=C2C)c1 (centres undefined) | 21* | -2 | 8 | 23* | -6 | -1 | 0 | nt | nt | 14 | -2
CCOC(=O)C(=O)NNc1ccc(Cl)cc1 | 3 | 6 | 0 | 2 | -3 | nt | nt | nt | nt | nt | nt
C/C(=N/Nc1ccc([N+](=O)[O-])cc1)c1ccc(C)cc1C | 23* | -41 | -1 | -10 | 9.6* | 7 | 3 | 19 | 15* | nt | nt
CCN(CC)c1ccc(NC(=O)CSc2nc3ccccc3c(=O)n2-c2ccc(C)cc2)cc1 | 38* | nt | -1 | 28* | 5 | 13 | 6 | nt | nt | 30* | -11 | 535nm interf DR=>122
Cn1c(=O)c(C(=O)NNC(=O)c2ccccc2Br)c(O)c2ccccc21 | 20* | -3 | 0 | 30* | 5 | 8 | 4 | nt | nt | 2 | 4
O=[N+]([O-])c1ccc(N/N=C/c2cccc(O)c2O)c(S(=O)(=O)N2CCOCC2)c1 | 30* | -14 | -3 | 31* | 8 | 7 | 3 | nt | nt | 39* | 15*
C[C@H](CO)N1C[C@H](C)[C@H](CN(C)C(=O)Nc2ccc3c(c2)OCO3)OCc2cnnn2CCCC1=O | -7 | nt | 0 | 4 | 0 | nt | nt | nt | nt | nt | nt
O=C(NNC(=S)Nc1ccc(Br)cc1)c1ccc(N2CCOCC2)c([N+](=O)[O-])c1 | 21* | 1 | -1 | 25* | 5 | 1 | 0 | nt | nt | 30* | 11*
SMILES | ADAM10 inh | CendR NRP1 mod | proKLK7 act | sPLA2-III inh | ADAM17 inh | ADAM10 confirm | ADAM17 ctr | ADAM10 counter | ADAM17 confirm | hGIII sPLA2 conf | BODIPY interf | others
Cn1nc(C(C)(C)C)cc1C(=O)N1CCCCC1c1cc(C(=O)Nc2cccc3c2CCCC3)no1 (centres undefined) | 21* | 3 | 0 | -21 | 12* | 7 | 2 | 18 | 9.2* | nt | nt
COc1cc(CNc2ncnc3c2ncn3[C@H]2CN(Cc3cccc(C(F)(F)F)c3)C[C@@H](COC(C)=O)O2)cc(OC)c1OC | 10 | -2 | -1 | -24 | 6 | nt | nt | nt | nt | nt | nt
Cc1cc(NC(=O)CSc2nc3ccccc3c(=O)n2Cc2ccccc2)no1 | 1 | 8 | 0 | 1 | -2 | nt | nt | nt | nt | nt | nt
O=C(NC(=S)N1CCCC1)c1cccc([N+](=O)[O-])c1 | 7 | 16 | 0 | 1 | 2 | nt | nt | nt | nt | nt | nt
Nc1cccc(Nc2nc(OC(C(F)(F)F)C(F)(F)F)nc(OC(C(F)(F)F)C(F)(F)F)n2)c1 | 58* | 5 | 0 | 28* | 27* | 0 | 0 | 60* | 30* | 31* | -3 | 535nm interf DR=>122
CC(O)[C@H]1CNCCN1CC1(c2ccccc2)CC1 (some centres undefined) | 20* | -2 | 0 | 5 | 11* | 2 | 0 | -5 | 1 | nt | nt
COc1ccc(/C=N/NC(=O)c2nc(Cl)c(Cl)c(N)c2Cl)cc1COc1ccc(F)cc1F | -2 | -7 | -328 | -3 | -6 | nt | nt | nt | nt | nt | nt
CCN(CC)c1ccc(C(=C2C=CC(=[N+](CC)CC)C=C2)c2ccc(N(CC)CC)cc2)cc1 | 23* | 30* | 1 | 60* | 7 | 0 | 0 | nt | nt | 61* | -15 | 535nm interf DR=>122
CCCCOCCCNC(=O)C[C@H]1C[C@@]2(C(=O)OC)C(=C[C@H](COCc3ccccc3)O[C@@H]2C)N(CCc2ccc(OC)c(OC)c2)C1=O | 0 | nt | 0 | -13 | -1 | nt | nt | nt | nt | nt | nt
O=C(Nc1ccccc1F)O[C@@H]1CC[C@@]23CCCN2C(=O)CCC[C@H]3C1 | -2 | nt | nt | -1 | -1 | nt | nt | nt | nt | nt | nt
